± gives the standard deviation of the averaged measurements. In all, about 33,000 sequences were measured (“E-score (rank enrichment, -0.5 to 0.5)”: median about -0.0043, highest 2% from about 0.24 on). The list comes from a sample in which the highest values are over-represented; it also holds similar and randomly drawn sequences.

The test system of this test is 2Sp-muMax20 (muMax20 with two 2,6-bis(methyl)pyridine Cys staples). As to the kind of experiment: PBM 8-mer E-score (E-score (rank enrichment, -0.5 to 0.5)); higher = stronger preferential binding. The procedure:
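Protein binding microarray (universal PBM chip covering all 10-mers in fixed probe flanks) with chemically synthesized human Max(13-93) bHLH-LZ analogs (not full-length Max) bearing noncanonical residues (hArg, Tha, Aib, Nle at 65) and aromatic Cys staples. Read-out per 8-mer (and its reverse complement): E-score (rank-based enrichment, -0.5 to 0.5) and Z-score of median probe intensity.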
For CACGTGAA, the “PBM 8-mer E-score” value was 0.392 ± 0.022. Turning to ATAATTAG, the “PBM 8-mer E-score” value came out at 0.289 ± 0.006. Under CTCTAGTA stands 0.125 ± 0.045. Under ATGGGCGA stands 0.0316 ± 0.058; under CTTATCAC, 0.00992 ± 0.026.

As for CTTTCCCA, the “PBM 8-mer E-score” value was -0.0651 ± 0.061. For AAACATAA, the “PBM 8-mer E-score” value came out at 0.289 ± 0.0052.

Regarding AACACGCG, the “PBM 8-mer E-score” value is 0.213 ± 0.0048.

For TATATTAA, the “PBM 8-mer E-score” value stood at 0.211 ± 0.059. Under GGTAAACC stands -0.203 ± 0.077; under CGCGACTC, 0.0134 ± 0.05. Under CAATGACA stands 0.128 ± 0.054; under AGGAGCCC, 0.00737 ± 0.03.

With ACTGTATA, the “PBM 8-mer E-score” value is 0.213 ± 0.085. For ACACATGG, the “PBM 8-mer E-score” value was 0.194 ± 0.019. Under GGCTCAAC stands -0.0877 ± 0.06.

As for ACCACCCC, the “PBM 8-mer E-score” value was 0.0435 ± 0.03. On to AGTAACAT, for which the “PBM 8-mer E-score” value came to 0.294 ± 0.018. Under ATTGTTTA stands -0.0168 ± 0.043. Regarding ATGCATAC, the “PBM 8-mer E-score” value was 0.258 ± 0.12. Under CTCAACTC stands 0.0172 ± 0.017; under CATGCTTA, 0.223 ± 0.018; under TCTGAAAA, -0.037 ± 0.13. Under AACGTGGA stands 0.0553 ± 0.0092; under ATATGGGC, 0.249 ± 0.04.

On to ACGCATGA, for which the “PBM 8-mer E-score” value is 0.136 ± 0.0059. Under CGTACGAA stands 0.19 ± 0.0087; under AGTATAAT, 0.307 ± 0.047; under TCCGAAAA, -0.0537 ± 0.063. Turning to ATAAGGGA, the “PBM 8-mer E-score” value was 0.102 ± 0.04. For the sequence CCTCCCCC, the “PBM 8-mer E-score” value was -0.0661 ± 0.021. Under CCACAACA stands -0.0195 ± 0.008; under GACAATAC, 0.144 ± 0.15.

Consider ACCCCAAT, for which the “PBM 8-mer E-score” value is 0.248 ± 0.017.

As for AAATATTA, the “PBM 8-mer E-score” value amounted to 0.28 ± 0.067. Under ATTACAGC stands -0.033 ± 0.008; under ACTATATC, 0.302 ± 0.055; under AGATATAG, 0.174 ± 0.0033. Under CGATAAGC stands -0.0518 ± 0.16; under ACCCGCCC, 0.3697 ± 0.0017; under TGCTGCAA, 0.0638 ± 0.096. Under ATTTGAAG stands 0.0351 ± 0.054; under AAGAATCA, 0.116 ± 0.04.

For ATATATCG, the “PBM 8-mer E-score” value is 0.0892 ± 0.031.

In the case of CGGAATGA, the “PBM 8-mer E-score” value stood at -0.155 ± 0.06.

Regarding CATGTGGC, the “PBM 8-mer E-score” value is 0.173 ± 0.13. Under ACGAACTC stands -0.159 ± 0.021; under AATTATAG, 0.148 ± 0.082.

Take ACGATACA: the “PBM 8-mer E-score” value was 0.0917 ± 0.079. Under AGCACGTC stands -0.0658 ± 0.05; under GTAACACA, 0.183 ± 0.032.

As for CTATTTAA, the “PBM 8-mer E-score” value amounted to -0.0484 ± 0.012.

For CCACGTTC, the “PBM 8-mer E-score” value stood at -0.0572 ± 0.027. Under ATTACATA stands 0.0685 ± 0.037; under GTCTAGTA, 0.246 ± 0.021.

For ATTAAGGC, the “PBM 8-mer E-score” value is 0.0884 ± 0.038.

CCGAAGCC: the “PBM 8-mer E-score” value is -0.258 ± 0.035.

Regarding ATCCTCTA, the “PBM 8-mer E-score” value turned out to be -0.0199 ± 0.026. Under AGGATCAA stands -0.0715 ± 0.043. Under GATTACGA stands 0.0561 ± 0.094; under CCTATTAA, 0.154 ± 0.024; under ACCATTCT, 0.0547 ± 0.046. For CGATCCTC, the “PBM 8-mer E-score” value worked out at -0.0245 ± 0.032. Under AGATGGGC stands -0.0126 ± 0.1; under ACGTGTGC, 0.238 ± 0.029; under AACGCGCG, 0.263 ± 0.023. Under AACAGATC stands 0.243 ± 0.058.

AACGCGAG: the “PBM 8-mer E-score” value worked out at 0.0185 ± 0.046. Under GTATATTA stands 0.243 ± 0.0031; under CTCTCAGA, -0.148 ± 0.12; under CATAAAAG, -0.0196 ± 0.1. Under TGTATACA stands 0.315 ± 0.067.

With AATTGTAC, the “PBM 8-mer E-score” value was 0.22 ± 0.0078. With GCCACCCC, the “PBM 8-mer E-score” value was -0.0325 ± 0.055.

AATGAAGC: the “PBM 8-mer E-score” value turned out to be 0.0104 ± 0.028. As to GCCAGTCC, the “PBM 8-mer E-score” value worked out at -0.152 ± 0.14.

Consider CACAGCGG, for which the “PBM 8-mer E-score” value was -0.125 ± 0.059. Under TTCGAAAA stands 0.0928 ± 0.011. Under GAGCATGC stands 0.233 ± 0.065; under ATCGAGAA, 0.0729 ± 0.041; under AAGATCTA, -0.063 ± 0.13. As to CAATTGGG, the “PBM 8-mer E-score” value was 0.136 ± 0.037. GCATGCGA: the “PBM 8-mer E-score” value is 0.3 ± 0.012. Under CGCCCATA stands 0.0508 ± 0.075; under ATGCTTTC, 0.125 ± 0.017.

For the sequence AATCCCGG, the “PBM 8-mer E-score” value was -0.104 ± 0.0059.

These data come from the supplement of paper PMC12636033.
